Experimental data as given in PubChem BioAssay (NCI).
The panel holds about 83,000 compounds, 20% with a hit somewhere; the sample as a whole holds those more often.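 Activity criterion: percent growth below 10, measured after cells in 96-well plates were exposed to a single compound concentration for 48 hours.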 Unmarked numbers belong to inactive results. Activity calls are given as the source filed them.

Experiments:
Experiment in all cases: NCI-60 one-dose screen, 48 h (100 = growth as untreated, 0 = no growth, -100 = all killed)
Conditions in all cases: 10 µM unless noted
[1] = system: SK-MEL-2 melanoma
[2] = system: EKVX NSCLC
[3] = system: SN12C renal
[4] = system: UO-31 renal
[5] = system: TK-10 renal
[6] = system: ACHN renal
[7] = system: CAKI-1 renal
[8] = system: A498 renal
[9] = system: CCRF-CEM leukemia
[10] = system: MOLT-4 leukemia
[11] = system: RPMI-8226 leukemia
[12] = system: OVCAR-8 ovarian
[13] = system: OVCAR-5 ovarian
[14] = system: OVCAR-4 ovarian
[15] = system: SK-OV-3 ovarian
[16] = system: IGROV1 ovarian
[17] = system: OVCAR-3 ovarian
[18] = system: HS 578T breast
[19] = system: NCI/ADR-RES ovarian

Compound	growth [1]	growth [2]	growth [3]	growth [4]	growth [5]	growth [6]	growth [7]	growth [8]	growth [9]	growth [10] [%]	growth [11]	growth [12]	growth [13]	growth [14] [%]	growth [15]	growth [16]	growth [17]	growth [18]	growth [19]
O=c1[nH]c2c(ccc3cnccc32)c2c1CCC2	-15.9% (active)	-13.5% (active)	7.16% (active)	-11.5% (active)	-5.65% (active)	6.67% (active)	-19.9% (active)	-51.5% (active)	-22.3% (active)	15.9	-31% (active)	13.9%	-2.64% (active)	28.3	3.27% (active)	-71% (active)	-27% (active)	-21.8% (active)	7.35% (active)
C/C(=C\C(=O)c1ccc(Cl)cc1)c1ccc(Cl)cc1	98%	79%	103%	59.3%	74.7%	98.3%	87.8%	104%	88.4%	92.6	75%	95.5%	62.3%	67.3	94.3%	76.3%	99.2%	96.6%	103%
COc1ccc2c(c1)/C(=C/c1sc(=S)n(Cc3ccco3)c1O)C=N2	27%	60.2%	32.7%	58.6%	77.6%	40.6%	39.3%	-9.18% (active)	18.3%	29.2	18.5%	40.7%	76.8%	73.7	68.6%	47.8%	22.9%	20.4%	13.3%
COc1cc(C(=O)N/N=C/c2cc3cc(OCc4ccccc4)ccc3nc2OC)cc(OC)c1OC	85.4%	85.4%	87.9%	81%	72.1%	95.2%	98.2%	95.6%	65.9%	62.5	35.6%	68.4%	86.9%	63.4	91.1%	111%	99.4%	61.2%	82.2%
CCOC(=O)c1c(C)oc2ncnc(N3CCN(C(=O)COc4ccc(C(C)(C)C)cc4)CC3)c12	93.7%	74%	82.7%	48%	94.1%	85.9%	84.3%	82%	76.2%	59.1	44.9%	81.5%	96.8%	74.4	85.4%	73.7%	98.4%	78.8%	73.6%
Cc1ccc(-c2nn(C)c(=O)c3noc(-c4ccc(C)cc4)c23)cc1	9.26% (active)	56.5%	44.1%	41.7%	47.4%	43.5%	37.7%	25.6%	18.9%	55.8	20.4%	43.8%	57.4%	61.4	26.7%	48.2%	8.74% (active)	28%	30.4%
CN1CCN(c2ccc(-c3cnc4c(-c5csc6ccccc56)cnn4c3)cc2)CC1	-32.8% (active)	22%	0.637% (active)	-89.4% (active)	-18.7% (active)	-82.4% (active)	-13.9% (active)	-55.5% (active)	16.8%	16.2	-16.7% (active)	-29% (active)	7.38% (active)	11.9	81.1%	5.7% (active)	-68.6% (active)	-28.4% (active)	-20.8% (active)
Cc1cc(O)c(C2=NN(c3ccc(S(N)(=O)=O)cc3)C(/C=C/c3ccccc3)C2)cc1Cl (configuration not stated)	34.1%	68.8%	66.4%	78.2%	68.3%	33.1%	48.7%	39.9%	66.2%	73.3	48.7%	38.6%	51%	34.6	17%	16%	29.7%	39.2%	29.7%
